A selection: hits, their analogues and other compounds. The true share with any hit is near 1.6%.
PERK inhibitor: human PERK inhibition, primary cell-based screen. Q9NZJ5. CHO PERK-DD fusion, SEAP luminescence translation reporter. inhibition, % at 5.6 µM. 0.17% of 220,000 active. AID 1416;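 active = inhibition above the mean inhibition of all tested compounds plus 3 SD, set separately per screening campaign, cut at about 2.9% in these data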;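 note: PERK kinase domain activated by AP20187 dimerizer at 100 nM; 0% = DMSO with dimerizer and 100% = rapamycin at 8.4 µM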
eIF4H inh: inhibitors of RNA binding by human eIF4H; eIF4H fluorescence polarization binding assay; inhibition, % at 35 µM; 0.94% of 290,000 active; AID 2012;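 note: calls also rest on retests at 20 µM and on dose response follow-up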
PABP1 MLLE inh: blocks PAM2 peptide binding to the PABP1 MLLE domain. P11940. GST-MLLE / FITC-PAM2 fluorescence polarization. inhibition, % at 20 µM. 0.36% of 360,000 active; in the data active = inhibition above about 35%, passing the limit was not always enough;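 note: plate controls were DMSO wells with GST-MLLE for no effect and wells lacking GST-MLLE protein for full effect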
eIF4E 4G PPI: inhibitors of eIF4E and eIF4G interaction in translation initiation; AID 782; inhibition, % at 21.7 µM; 0.37% of 220,000 active; TR-FRET eIF4E-eIF4GI(517-606) binding, 2 h;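 active = inhibition above about 30%, limit read from the data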;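 note: 0% = full FRET control wells and 100% = background wells lacking eIF4GI fragment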
PABP polyA inh: PABP-poly(A) binding inhibition; P11940; PABP-poly(A) RNA binding, fluorescence polarization; calls only at 35 µM; 1% of 290,000 active;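 note: calls also rest on retests at 20 µM and on dose response follow-up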
* marks the source's active call; other numbers are inactive results. Unless noted, the rule behind the calls is not given here.

Cc1ccc(Cl)cc1NC(=S)N(CCN(C)C)C(C)c1ccccn1 (centres undefined) was read as PERK inhibitor 1.5, eIF4H inh -4.4, PABP1 MLLE inh -16.8, eIF4E 4G PPI -0.2 and PABP polyA inh inactive.
Screening Cc1cc(C(=O)NC(=S)Nc2cccc(NC(=O)C(C)C)c2)ccc1[N+](=O)[O-] returned PERK inhibitor -0.2, eIF4H inh -2.6, PABP1 MLLE inh 38.1*, eIF4E 4G PPI -0.3 and PABP polyA inh inactive.
`COc1cc(/C=C/C(=O)Nc2nnc(CC(C)(C)C)s2)cc(OC)c1OC` gave PERK inhibitor 0.6, eIF4H inh -3.6, PABP1 MLLE inh 43.5*, eIF4E 4G PPI 16.2 and PABP polyA inh inactive.
O=C(Cn1cnc2ccccc21)N/N=C/c1ccc([N+](=O)[O-])cc1 was read as PERK inhibitor 0.5, eIF4H inh 0.1, PABP1 MLLE inh 2.5, eIF4E 4G PPI 1.5 and PABP polyA inh inactive.
Screening CCCn1c(NC(=O)c2ccc([N+](=O)[O-])o2)nc2ccccc21 returned PABP1 MLLE inh -33.8.
Screening O=C(N/N=C/c1ccc([N+](=O)[O-])o1)c1cn2ccc3ccccc3c2n1 returned PERK inhibitor 0.2, eIF4H inh 82.3*, PABP1 MLLE inh -2.1, eIF4E 4G PPI 7.3 and PABP polyA inh active.
`CC(C)(CO)C(O)C(=O)NCCCO` (centres undefined) gave PABP1 MLLE inh -0.3.
Screening NC(=O)NC(=O)COC(=O)c1cccc(NS(=O)(=O)/C=C/c2ccccc2)c1 returned PERK inhibitor -0.7, eIF4H inh 1.3, PABP1 MLLE inh -28.7, eIF4E 4G PPI 34.4* and PABP polyA inh inactive.
Screening Cn1c(CNc2ccccc2O)nc2ccccc21 returned PERK inhibitor 0.8, eIF4H inh 86.4*, PABP1 MLLE inh 2.1, eIF4E 4G PPI -3.2 and PABP polyA inh active.
COc1cc(/C=C2\SC(=O)N(c3cccc(Cl)c3)C2=O)cc([N+](=O)[O-])c1O was read as PERK inhibitor 0.5, PABP1 MLLE inh 84.8* and eIF4E 4G PPI 61.3*.
Screening COc1ccccc1Nc1nc(N)nc(CN2CCN(Cc3ccccc3)CC2)n1 returned PERK inhibitor -1.6, eIF4H inh 4.5, PABP1 MLLE inh 9.5, eIF4E 4G PPI -5.3 and PABP polyA inh inactive.
`Cc1c(C(=O)Nc2ccc(Cl)cc2)c2ccccn2c1CCc1ccncc1` gave PERK inhibitor 0.7, eIF4H inh 11.5, PABP1 MLLE inh -38.4, eIF4E 4G PPI -6.2 and PABP polyA inh inactive.
`O=C(NNS(=O)(=O)c1ccccc1)c1cc2cc3ccccc3nc2s1` gave PERK inhibitor 0.4, eIF4H inh 13.9, PABP1 MLLE inh -15.7, eIF4E 4G PPI -7.3 and PABP polyA inh inactive.
Screening c1cc2c3c(cccc3c1)NC(c1ccc3c(c1)OCO3)N2 returned eIF4H inh 23.0, PABP1 MLLE inh -5.6 and PABP polyA inh inactive.
Screening NC(=O)[C@H]1CC2(CC(c3cccc(NC(=O)CC(c4ccccc4)c4ccccc4)c3)=NO2)CN1C(=O)C(c1ccccc1)c1ccccc1 (some centres undefined) returned eIF4H inh 0.5, PABP1 MLLE inh -2.5, eIF4E 4G PPI -6.8 and PABP polyA inh inactive.
For CC(C)CC(NC(=O)OC(C)(C)C)C(=O)NCc1ccccc1 (centres undefined) the results were PERK inhibitor -2.0, eIF4H inh -5.7, PABP1 MLLE inh -7.0, eIF4E 4G PPI 6.8 and PABP polyA inh inactive.
`COc1ccccc1C1C2=C(N=c3s/c(=C/c4cccc(OCC(=O)O)c4)c(=O)n31)c1ccccc1CC2` (centres undefined) gave PERK inhibitor 1.0, eIF4H inh 23.8, PABP1 MLLE inh -32.1, eIF4E 4G PPI 18.6 and PABP polyA inh inactive.
`CC(C)(C)OC(=O)C(C)(C)O/N=C(\C(=O)O)c1csc(N)n1` gave PERK inhibitor 0.7, eIF4H inh -3.8, PABP1 MLLE inh -11.3, eIF4E 4G PPI -4.3 and PABP polyA inh inactive.
For CCCC(=O)Nc1nnc([C@H]2C[C@H](O)[C@@H](CO)O2)s1 the results were PABP1 MLLE inh 5.3.
Cc1ccc(CNc2nc3ccccc3n3nnnc23)cc1 was read as PERK inhibitor 0.0, eIF4H inh inconclusive, PABP1 MLLE inh 12.7, eIF4E 4G PPI -22.4 and PABP polyA inh inconclusive.
`CCN(CC)S(=O)(=O)c1ccc(N2CCOCC2)c(NC(=O)CCC2CCCCC2)c1` gave PERK inhibitor -0.7, eIF4H inh 4.3, PABP1 MLLE inh 39.0*, eIF4E 4G PPI 2.7 and PABP polyA inh inactive.
Cc1cc(C(=O)N/N=C/c2ccc(-c3cccc(Cl)c3)o2)n[nH]1 was read as PERK inhibitor 0.3, eIF4H inh 5.5, PABP1 MLLE inh 12.8, eIF4E 4G PPI 0.0 and PABP polyA inh inactive.
For CCN(CC)CCCN1C(=O)CSC1c1ccc2c(c1)OCO2 (centres undefined) the results were PERK inhibitor -0.3, eIF4H inh -2.0, PABP1 MLLE inh 10.2, eIF4E 4G PPI 9.8 and PABP polyA inh inactive.
Screening C[n+]1ccccc1/C=C/c1c(F)cccc1F returned eIF4H inh 62.8, PABP1 MLLE inh -106.0 and PABP polyA inh active.
For C=C(C)C(=O)Nc1cccc(C2=NOC3(C2)C[C@H](C(N)=O)N(C(=O)c2ccccc2)C3)c1 (some centres undefined) the results were eIF4H inh 90.7*, PABP1 MLLE inh -4.2, eIF4E 4G PPI 3.4 and PABP polyA inh active.
Screening Cc1ccccc1CSCC(=O)NC(=O)NCc1ccco1 returned PERK inhibitor -0.4, eIF4H inh 55.2*, PABP1 MLLE inh 12.3, eIF4E 4G PPI 0.1 and PABP polyA inh active.
`Cc1cccc(/C=C/c2nc3ccccc3c(=O)n2Cc2ccccc2)c1` gave PERK inhibitor -0.1, eIF4H inh 76.1*, PABP1 MLLE inh -2.7, eIF4E 4G PPI 0.7 and PABP polyA inh active.
`COc1ccc2c(c1)c(=O)oc1c(C)c(OC(C)C(=O)N[C@@H](Cc3c[nH]c4ccc(O)cc34)C(=O)O)ccc12` (some centres undefined) gave eIF4H inh 81.9*, PABP1 MLLE inh 2.4 and PABP polyA inh active.
For COc1ccc(CCC(=O)NCCS(=O)(=O)N2CCN(c3ccccc3OC)CC2)cc1 the results were eIF4H inh 0.5, PABP1 MLLE inh -3.0 and PABP polyA inh inactive.
Screening CCCCn1c(N)c(N(CCOC)C(=O)c2sc3cc(F)ccc3c2Cl)c(=O)[nH]c1=O returned PABP1 MLLE inh -18.3.
Screening CC1CCC(C(C)C)C(OC(=O)COC(=O)c2ccc(N)cc2)C1 (centres undefined) returned PERK inhibitor 0.6, eIF4H inh -12.9, PABP1 MLLE inh -16.5, eIF4E 4G PPI 54.2* and PABP polyA inh inactive.
`COc1cc(NC(=S)Nc2ccc(N(C)C(C)=O)cc2)cc(OC)c1` gave PERK inhibitor 0.8, eIF4H inh 1.2, PABP1 MLLE inh 35.9*, eIF4E 4G PPI 2.7 and PABP polyA inh inactive.
Cc1ccc(OCCn2cnc3c2c(=O)n(C)c(=O)n3C)cc1 was read as eIF4H inh -3.5, PABP1 MLLE inh 8.0 and PABP polyA inh inactive.
Screening O=C(N=Nc1c(O)[nH]c2ccc([N+](=O)[O-])cc12)c1ccccc1Cl returned PERK inhibitor 0.7, eIF4H inh 57.5, PABP1 MLLE inh -17.5, eIF4E 4G PPI -2.1 and PABP polyA inh active.

Compound activity deposited in PubChem BioAssay by several laboratories.
